Only some compounds are listed: those with a hit (about 1.5% of all), similar ones and a draw of the others.
PriA SSB inh – blocks PriA binding to SSB C-terminal tail. AlphaScreen SSBct-PriA binding, biotinylated peptide. inhibition, % at 33 µM. 430,000 compounds, 0.6% hits; in the data active = inhibition mostly above about 37%, no sharp cut-off; inactive = mostly below about 20%
BH1578 lux ind – quorum light induction in luxS cqsA deficient V. cholerae; V. cholerae BH1578 lux reporter, luminescence, 6 h; 350,000 compounds, 0.16% hits; AID 588436; activation, % at 18.7 µM; in the data active = activation mostly above about 9.7%, no sharp cut-off
PrPC surface inh – inhibitors of human cell surface prion protein PrPC | TR-FRET read-out | inhibition, % at 13.8 µM | 370,000 compounds, 0.43% hits; in the data active = inhibition above about 24%
VHR inh abs – blocks human VHR1 dual specificity phosphatase; recombinant VHR phosphatase, pNPP absorbance; inhibition, % at 13.3 µM; 290,000 compounds, 0.52% hits; P51452; in the data active = inhibition above about 50%
CCHFV vOTU inh – blocks the CCHF virus ovarian tumor domain protease; CCHFV vOTU protease, Pep-AMC fluorescence; inhibition, % at 11.5 µM; 370,000 compounds, 0.55% hits; in the data active = inhibition above about 30%
TcdB GH inh – TcdB glycohydrolase inhibition. 350,000 compounds, 0.24% hits. TcdB glycohydrolase enzymatic assay, plate reader. P18177. AID 652162. inhibition, % at 9.99 µM; in the data active = inhibition above about 10%
Of the large screens only hits and unclear results are named; the others gave an inactive call.

Nc1c(C(=O)Nc2ccc(S(=O)(=O)N3CCCC3)cc2)sc2nc3cc4c(cc3cc12)CCC4	VHR inh abs 51 (no result: TcdB GH inh)
CCN(C[C@H]1N[C@@](Cc2ccccc2)(C(=O)OC)[C@H]2C(=O)N(Cc3ccccc3)C(=O)[C@@H]12)S(=O)(=O)c1ccc(OC)cc1	none (no result: VHR inh abs)
CCCCNC(=O)Nc1ccccc1C(=O)NCCC	none (no result: TcdB GH inh)
Cc1ccc(NC(=O)C(C)N2C(=O)C3C4CC(C(Br)C4Br)C3C2=O)cc1 (stereo not drawn)	BH1578 lux ind 38 (no result: TcdB GH inh)
CC(c1ccccc1)n1c(N2CCNCC2)nc2c1c(=O)[nH]c(=O)n2C (stereo not drawn)	VHR inh abs 56
NCCc1nc(-c2ccccn2)n[nH]1	PriA SSB inh 93.3 (no result: BH1578 lux ind, PrPC surface inh, VHR inh abs, CCHFV vOTU inh, TcdB GH inh)
CSc1ccccc1OCc1cc(C(=O)N2CCc3[nH]cnc3C2c2ccccn2)no1 (stereo not drawn)	PriA SSB inh 52.4
CCOc1ccc(S(=O)(=O)Nc2ccc3c(c2)N(C(=O)c2ccccc2)CCC3)cc1C	none (no result: BH1578 lux ind, PrPC surface inh, VHR inh abs, CCHFV vOTU inh, TcdB GH inh)
Cc1ccc(CNC(=O)c2ccccc2SCC(=O)NCC2CCCCC2)cc1	VHR inh abs 53.8 (no result: TcdB GH inh)
CCC(=O)c1ccc(N2CCCC2)c(F)c1	none (no result: TcdB GH inh)
CC(=O)Oc1ccc(-c2csnn2)cc1	none (no result: TcdB GH inh)
O=C(CF)NC(Nc1cccc2cccnc12)C(Cl)(Cl)Cl (stereo not drawn)	PriA SSB inh 73 (no result: TcdB GH inh)
Cc1nc(-c2ccc(N3CCN(C(=O)c4cc(=O)c5ccccc5o4)CC3)nc2)no1	none (no result: BH1578 lux ind, PrPC surface inh, VHR inh abs, CCHFV vOTU inh, TcdB GH inh)
Cn1nc(C(=O)NCC(Cc2cccc(F)c2)n2cccc2)ccc1=O (stereo not drawn)	none (no result: BH1578 lux ind, PrPC surface inh, VHR inh abs, CCHFV vOTU inh, TcdB GH inh)
Cc1ccc(C)c2nc(SCC(=O)NCc3cccs3)c(C#N)cc12	VHR inh abs 53 (no result: TcdB GH inh)
Cc1ccc(N2CC(C(=O)NCCn3ccnc3-c3ncccn3)CC2=O)cc1C (stereo not drawn)	PriA SSB inh 43 (no result: BH1578 lux ind, PrPC surface inh, VHR inh abs, CCHFV vOTU inh, TcdB GH inh)
Cc1ccc(CN=C(N)Nc2nc(C)cc(C)n2)cc1	VHR inh abs 57
CN(CC(=O)NCc1ccncc1)c1nc2c(F)cccc2s1	none (no result: BH1578 lux ind, PrPC surface inh, VHR inh abs, CCHFV vOTU inh, TcdB GH inh)
CCOc1ccc(S(=O)(=O)Nc2ccn3nccc3c2)cc1F	none (no result: BH1578 lux ind, PrPC surface inh, VHR inh abs, CCHFV vOTU inh, TcdB GH inh)
COc1ccc2nc(-c3ccc(Cl)c(NC(=O)C4CC4)c3)cn2n1	none (no result: BH1578 lux ind, PrPC surface inh, VHR inh abs, CCHFV vOTU inh, TcdB GH inh)
Cc1ccc(C)c(S(=O)(=O)N2CCC[C@@H]2CNC(=O)C(=O)NCCCN2CCOCC2)c1	none (no result: BH1578 lux ind, PrPC surface inh, VHR inh abs, CCHFV vOTU inh, TcdB GH inh)
Clc1ccc(OCc2nc(-c3ccccn3)n[nH]2)cc1	PriA SSB inh 63.5 (no result: TcdB GH inh)
Cc1ccc2c(CN3CCC(C)CC3)cc(=O)oc2c1C	VHR inh abs 53
CCNC(=O)C[C@H]1CC[C@@H]2[C@H](COc3ccc(NC(C)=O)cc3C(=O)N2C)O1	TcdB GH inh 12 (no result: PriA SSB inh, BH1578 lux ind, PrPC surface inh, VHR inh abs, CCHFV vOTU inh)
CCCOc1ccc(CN(C)c2ncnc(N)n2)cc1	none
Cc1cc(C(c2ccc(C)o2)c2ccc(C)o2)c(O)c([N+](=O)[O-])c1	none (no result: TcdB GH inh)
CSc1cccc2sc(NC(=O)c3ccc(S(=O)(=O)N4CCCCC4)cc3)nc12	none (no result: BH1578 lux ind, PrPC surface inh, VHR inh abs, CCHFV vOTU inh, TcdB GH inh)
CCNC(=O)C[C@H]1CC[C@H]2[C@@H](COc3ccc(NC(C)=O)cc3C(=O)N2C)O1	none (no result: PriA SSB inh, BH1578 lux ind, PrPC surface inh, VHR inh abs, CCHFV vOTU inh)
O=C(Nc1ccc2c(c1)OCO2)C1CCN(S(=O)(=O)c2ccc(Cl)cc2)CC1	none (no result: BH1578 lux ind, PrPC surface inh, VHR inh abs, CCHFV vOTU inh, TcdB GH inh)
O=C(Cc1cc(-c2ccc(Cl)cc2)on1)NCCC1=CCCCC1	none (no result: BH1578 lux ind, PrPC surface inh, VHR inh abs, CCHFV vOTU inh, TcdB GH inh)
CCn1c(=NC(=O)c2ccccc2)sc2cc3c(cc21)OCCO3	none (no result: BH1578 lux ind, PrPC surface inh, VHR inh abs, CCHFV vOTU inh, TcdB GH inh)
CCNC(=O)C[C@H]1CC[C@@H]2[C@@H](COc3ccc(NC(C)=O)cc3C(=O)N2C)O1	TcdB GH inh 25 (no result: PriA SSB inh, BH1578 lux ind, PrPC surface inh, VHR inh abs, CCHFV vOTU inh)
O=C(NC[C@H](O)c1ccc2c(c1)CCO2)c1ccco1	none (no result: BH1578 lux ind, PrPC surface inh, VHR inh abs, CCHFV vOTU inh, TcdB GH inh)
Cc1ccc(C(=O)NCCC(=O)NCc2ccco2)cc1	VHR inh abs 53.5
Cn1nc(C(=O)Nc2nc(-c3ccccn3)cs2)c2ccccc2c1=O	PriA SSB inh 43 (no result: VHR inh abs)
CCCC(=O)NC(c1ccc(C(C)C)cc1)c1ccc2cccnc2c1O (stereo not drawn)	none
Fc1ccccc1-n1c(-c2ccc3ccccc3n2)n[nH]c1=S	VHR inh abs 53
O=[N+]([O-])c1ccc(/C=C/c2ccc3ccccc3n2)cc1	TcdB GH inh 10
COc1ccc(C(=O)NCCNC(=O)c2cnccn2)cc1OC	VHR inh abs 52.0
Brc1ccc(OCc2nc(-c3ccccn3)n[nH]2)cc1	PriA SSB inh 86.4 (no result: TcdB GH inh)

Screening results from PubChem BioAssay.
